Compounds with a hit are over-represented: about 15% of the library has one in this group of screens.
HCV inhibitor – blocks hepatitis C virus; Huh7.5.1 HCVcc-Cre infection, luciferase reporter, 44 h; Potency, µM (top dose mostly 41.8 µM), without a hit: top-dose activity change, negative = inhibition, most hits filed as inhibitors; 3.4% of 340,000 active; note: potency is the fitted concentration of half-maximal effect; % is set by controls: 0 for no effect and ±100 for the full control effect
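Antiviral activity was scored by luciferase reporter output from cells infected with HCVcc-Cre (~0.5 moi) in presence of compound, 44 h infection period, cells seeded 1,000/well 4 h prior.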
Pf growth 96h – P. falciparum growth inhibition at 96 hour, primary screen for plastid delayed-death inhibitors | Potency, µM (highest dose often 28.7 µM), for inactives: at the highest dose activity change, negative = inhibition, actives largely listed as inhibitors | P. falciparum luciferase reporter growth, 96 h | 6.9% of 320,000 active; note: potency is the fitted concentration of half-maximal effect; % is set by controls: 0 for no effect and ±100 for the full control effect
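Compounds incubated with erythrocytes infected by luciferase-expressing P. falciparum (2% hematocrit, 0.05% parasitemia final) for 96 hours, 37 C in 5% CO2. Growth inhibition scored as decreased luciferase luminescence.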
Sm TGR inh – S. mansoni TGR enzyme inhibition. purified TGR, DTNB reduction, TNB absorbance 405 nm. 3% of 360,000 active. Potency, µM (titrated, usually from 114 µM), without a hit: top-dose activity change, negative = inhibition, most hits filed as inhibitors; note: potency is the fitted concentration of half-maximal effect; % is set by controls: 0 for no effect and ±100 for the full control effect; nearly all actives have a fitted effect of over 60% in size
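Kinetic colorimetric format: TGR-catalysed, NADPH-driven DTNB reduction monitored via TNB absorbance. Enzyme dispensed at 20 nM; compound exposure 15 min at room temperature before reaction start.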
SARS PLP yeast – blocks SARS-CoV papain-like protease in a yeast assay | S. cerevisiae expressing SARS-CoV PLpro, growth rescue | Potency, µM (highest dose often 32.9 µM), for the others: top-dose activity, positive = growth rescue, actives largely listed as activators | 0.19% of 330,000 active; calls by dose curve; note: potency is the fitted concentration of half-maximal effect; 0% is about no effect; nearly all actives have a fitted effect of over 55% in size
HCMV antiviral – blocks human cytomegalovirus replication; HFF cells, HCMV-luciferase reporter, 72 h; stronger effect = lower value; 4.5% of 410,000 active; activity change, negative = inhibition, % at 57.5 µM; in the data active = activity change below about -60%; inconclusive = no clear call, values can overlap the other calls; inactive = above about -39%; note: % is set by controls: 0 for no effect and ±100 for the full control effect
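Luciferase read-out from HCMV-luciferase-infected HFFs (MOI 1 PFU/cell) 72 h post infection at 37C; compounds added after 16 h cell attachment; activity normalized between buffer-only basal and Salinomycin (10uM) inhibitor controls.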
Pf growth 48h – inhibits P. falciparum growth in the first generation, 48 h; P. falciparum luciferase growth in erythrocytes, 48 h; Potency, µM (doses to about 28.7 µM), without a hit: at the highest dose activity change, negative = inhibition, most hits filed as inhibitors; 5.9% of 310,000 active; note: potency is the fitted concentration of half-maximal effect; % is set by controls: 0 for no effect and ±100 for the full control effect
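Luciferase-expressing parasites in RBCs, 2% Hct / 0.1% parasitemia final; RPMI 1640 + 0.5% Albumax; 37 C, 5% CO2, one generation; luminescence read-out, lower signal = inhibition.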
* hit, by the source's call; u = inconclusive; x = no result shown; + = active, no number; ! = not confirmed by another sample; [ ] = dose if it differs, or a comment. Unless noted, calls come from the whole dose curve; as a rule, active = well fitted curve in the direction sought with a large enough effect; inconclusive = small, poorly fitted or top-dose-only effect, or another doubt; inactive = no such curve, though single readings can be large; an effect the other way counts as inactive or inconclusive.

SMILES	HCV inhibitor	Pf growth 96h	Sm TGR inh	SARS PLP yeast	HCMV antiviral	Pf growth 48h
CNC(=O)CSc1nnc(-c2ccco2)n1-c1cccc(OC)c1	10%	2.1µM*	-15%	0%	-24	-13%
N#CC(C#N)=c1ccc2c(c1)NC1(CCCCC1)N=2	u	u	-23%	-29%	-85*	u
Cc1ccc(C(=O)COC(=O)c2cccc(NC(=O)c3ccc([N+](=O)[O-])cc3[N+](=O)[O-])c2)cc1	11µM*	195%	-3%	4%	124	-64%
Cc1ccc(N=C2NC(=O)S/C2=C\c2ccco2)cc1	u	u	-30%	5%	-15	u
COc1ccc(CC(=O)Nc2ccccc2C(=O)NCCc2ccccc2)cc1	u	12µM*	8%	7%	47	u
O=C(NCCOc1ccccc1)c1cc(C(=O)NCCOc2ccccc2)cc([N+](=O)[O-])c1	u	u	11%	-31%	-8	12µM*
C#CCNC(=O)C1CCN(c2cc(C)nc(-c3ccccc3)n2)CC1	-29%	u	x	0%	-95*	-18%
COc1ccc(-c2onc(C)c2C)cc1S(=O)(=O)NCc1ccc(C)o1	x	x	-17%	x	-71*	x
O=S1(=O)C=C(Sc2nnc(-c3ccccc3)o2)c2ccccc21	10µM*	2%	0.5µM*	-20%	x	3.7µM*
O=C(c1ccccc1)c1ccc2ccccc2c1	-5%	x	x	x	-17	x
O=C(Nc1ccc(Br)cc1F)c1cc2nc(-c3ccco3)cc(C(F)(F)Cl)n2n1	x	x	1%	x	12	x
COC(=O)CCC(=O)OC1(C)C(=O)C=C2C=C(c3ccsc3)OC=C2C1=O (centres undefined)	33%[8.37 µM]	x	x	x	x	x
COc1ccccc1C(=O)NC(=O)COC(=O)c1nc(Cl)ccc1Cl	-10%	1%	-2%	-10%	-28	8%
Cc1ccc(-n2c(SCC(=O)O)nc3sc4c(c3c2=O)CCCC4)cc1	-6%	2.9µM*	-3%[57.1 µM]	0%	42	11%
C#CCOc1c(/C=C\c2nc(O)c([N+](=O)[O-])c(=O)[nH]2)cc(Br)cc1OC	10%	u	35µM*	4%	-15	5.2µM*
Cc1cccc(Nc2nc(NCc3ccco3)c3ccccc3n2)c1	6.3µM*	u	-5%	-83%	-95*	0.66µM*
CCn1c(=O)c2c(O)cc(=O)oc2c2ccccc21	5%	-2%	-10%	-8%	0	5%
CCc1ccc(CCC(=O)Nc2ccc(C(=O)O)cc2)o1	12%	u	u	18%	+	17%
Nc1ncnc2c1nc(-c1ccccc1)n2C1OC(CO)C(O)C1O (centres undefined)	x	x	x	x	11	x
COC(=O)c1cc2oc3ccccc3c2n1Cc1c(F)cccc1Cl	x	x	-4%	x	48	x
Cc1ccc(NC(=O)CN(c2ccc(Cl)cc2)S(=O)(=O)c2cc([N+](=O)[O-])ccc2Cl)c(C)c1	u	u	-31%	0%	u	u
O=C(CCC(=O)c1ccc(Cl)cc1)OCn1nnc2ccccc2c1=O	34%	x	x	7%	2	x
O=C(N/N=C/c1coc2ccc(Cl)cc2c1=O)c1cc(O)cc(O)c1	-25%	u	u	6%	2	12%
CC(C)(C)C(=O)Nc1ccccc1N1CCN(C(=O)c2ccc(Cl)cc2)CC1	u	u	-15%	-6%	27	10µM*
O=C(CN1CSCC1=O)N1CCN(S(=O)(=O)c2ccc(Cl)cc2)CC1	-7%	17%	-7%	2%	-9	-15%
SMILES	HCV inhibitor	Pf growth 96h	Sm TGR inh	SARS PLP yeast	HCMV antiviral	Pf growth 48h
COc1cccc(NC(=O)CN(C)S(=O)(=O)c2ccc3c(c2)CCC(=O)N3)c1	-8%	7.4µM*	-4%	1%	x	17%
CC(NC(=O)/C(C#N)=C/c1ccc(OCC(=O)O)cc1)c1ccccc1 (centres undefined)	14%	u	-10%	-1%	23	13%
CSc1ccccc1OCc1cc(C(=O)NC2CCOC2)no1 (centres undefined)	7%	41%	-21%	-3%	-16	7%
C=CC[C@H]1CC(C)=C[C@H](CC=C)N1C(=O)c1cc(COc2ccccc2SC)on1	13µM*	u	15%	-3%	-36	13%
COc1cc(NC(C)CCCN)c2ncccc2c1 (centres undefined)	u	0.33µM*	-4%	x	u	0.41µM*
COc1ccc(C(=O)NC2CCCCC2)cc1OC1CCN(C(C)C)CC1	x	6.6µM*	-25%	-6%	u	u
Cc1cccc(NC(=O)CCC(=O)OCC(=O)c2ccc(Oc3ccc([N+](=O)[O-])cc3)cc2)c1	13%	124%	40µM*	-35%	-3	9%
CC(=O)N1CCCC1c1nc2ccccc2n1Cc1c(F)cccc1Cl (centres undefined)	x	x	2%	x	19	x
CCOc1cc(N2CCOCC2)c(OCC)cc1NC(=O)c1ccc(OC)c(S(=O)(=O)N2CCOCC2)c1	-23%	x	x	0%	37	x
COc1ccc(N2CCc3c(C)nc4c(OC)cc(OC)cc4c32)c(OC)c1	11µM*	15µM*	4%	-4%	-20	u
CCOC(=O)c1cc(-c2ccccc2)n(CCC(=O)NCCc2ccccc2)c1C	x	x	11%	x	-35	x
Cc1cc(C)c(NC(=O)Cc2csc(C)n2)c(Cl)c1	x	x	2%	x	-61*	x
O=C(/C=C/c1ccc(Br)o1)OCc1nc2ccsc2c(=O)[nH]1	-10%	12%	45µM*	-9%	x	11%
O=[N+]([O-])c1ccc(-c2cnc(SC(c3ccccc3)c3ccccc3)[nH]2)cc1	u	7.4µM*	5%	-35%	u	u
Cc1nn(C)c(Oc2ccccc2)c1CCNC(=O)C(C)(C)C	0%	u	6%	1%	-83*	u
Cc1c(C(=O)N(Cc2ccccc2F)C2CCS(=O)(=O)C2)oc2ccc(F)cc12 (centres undefined)	x	x	2%	x	9	x
O=C1NC(=Nc2ccccc2)S/C1=C\C=C\c1ccco1	u	u	11µM*	-3%	50	u
C/C(CCc1oc2ccc(Br)cc2c1-c1ccc(C)o1)=N/O	u	u	40µM*	-15%	-39	-13%
C(=N\Nc1nc2ccccc2[nH]1)/c1ccncc1	-20%	0%	16%	0%	24	u
